High-throughput results: PubChem BioAssay, National Center for Advancing Translational Sciences (NCATS)
HCMV antiviral – blocks human cytomegalovirus replication; activity change, negative = inhibition, % at 57.5 µM; hit rate 4.5% among 410,000; HFF cells, HCMV-luciferase reporter, 72 h; hits give low values; AID 1259415; in the data active means activity change below about -60%; inconclusive means no clear call, values can overlap the other calls; inactive means above about -39%
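Inhibition of viral replication was scored as loss of reporter luminescence in HFFs infected with HCMV-luciferase (MOI 1 PFU/cell) for 72 h; compounds tested at 2 doses, normalized to buffer and Salinomycin controls.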
Pf growth 48h – P. falciparum growth inhibition at 48 hours (one generation); hit rate 5.9% among 310,000; Potency, µM (series often up to 28.7 µM), hits mostly inhibitors; AID 504832; P. falciparum luciferase growth in erythrocytes, 48 h
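A one-generation exposure of luciferase-tagged malaria parasites in RPMI 1640/Albumax erythrocyte culture, 37 C and 5% CO2. Inhibition is inferred from decreased luminescence after adding detection reagent.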
HCV inhibitor – inhibitors of hepatitis C virus infection; Huh7.5.1 HCVcc-Cre infection, luciferase reporter, 44 h; Potency, µM (doses to about 41.8 µM), hits mostly inhibitors; hit rate 3.4% among 340,000
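Luciferase read-out (15 sec integration) after a 15 min room-temperature substrate step quantifies HCVcc-Cre infection. Cells, 1,000 per well, had compound added 4 h post-plating, then virus at ~0.5 moi, and were cultured 44 h.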
Pf growth 96h – inhibits malaria parasite growth, 96 h. Potency, µM (doses to about 28.7 µM), actives largely listed as inhibitors. P. falciparum luciferase reporter growth, 96 h. hit rate 6.9% among 320,000
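Two parasite generations (96 h, 37 C, 5% CO2) of compound exposure in infected erythrocytes (0.05% parasitemia, 2% hematocrit). Luciferase-reporter P. falciparum; decreased luminescence indicates inhibited growth, aimed at apicoplast-acting delayed death.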
SARS PLpro yeast – blocks SARS-CoV papain-like protease in a yeast assay. S. cerevisiae expressing SARS-CoV PLpro, growth rescue. Potency, µM (series often up to 32.9 µM), usual class: activators. hit rate 0.19% among 330,000. AID 485353; calls by dose curve; further: nearly all actives have a fitted effect of over 55% in size
Sm TGR block – S. mansoni TGR enzyme inhibition; Q962Y6; purified TGR, DTNB reduction, TNB absorbance 405 nm; Potency, µM (highest dose often 114 µM), usual class: inhibitors; hit rate 3% among 360,000; AID 485364; further: nearly all actives have a fitted effect of over 60% in size
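TGR 20 nM + NADPH 100 uM (dispensed conc.), cpd preinc 15 min RT; start with NADPH (500 uM addition) then DTNB (15 mM addition). Kinetic TNB absorbance, 405 nm filter. Four-parameter Hill fit across titration.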
A number is an active result; ! = not confirmed by another sample; [ ] = dose if it differs, or a comment. Compounds with a hit are over-represented: about 15% of the library has one in this group of screens. Unless noted, the call rests on the fitted dose curve; in most records, active means well fitted curve in the direction sought with a large enough effect; inconclusive means small, poorly fitted or top-dose-only effect, or another doubt; inactive means no such curve, though single readings can be large; an effect the other way counts as inactive or inconclusive.

For CCCC(=O)NC(c1ccco1)c1cc(Cl)c2cccnc2c1O (centres undefined) the results were HCMV antiviral -98.1, Pf growth 48h 11.7µM, HCV inhibitor 11.2µM, SARS PLpro yeast inactive and Sm TGR block inactive.
`CCOC(=O)C1=C(c2ccccc2)N=c2s/c(=C\c3cc(OC)c(OC)c(OC)c3)c(=O)n2C1c1cccs1` (centres undefined) gave HCMV antiviral inactive, Pf growth 48h 0.66µM, HCV inhibitor inactive, Pf growth 96h inconclusive, SARS PLpro yeast inactive and Sm TGR block inactive.
For Cc1c(C)c2c(OCC(=O)N3CCC(C(=O)O)CC3)cc3c(c2oc1=O)CCC(C)(C)O3 the results were Pf growth 48h inconclusive, HCV inhibitor inactive, Pf growth 96h 5.22µM, SARS PLpro yeast inactive and Sm TGR block inactive.
Cc1cccn2c(=O)c3cc(C(=O)NC4CCCC4)c(=N)n(CCc4ccccc4)c3nc12 was read as HCMV antiviral inactive, Pf growth 48h 0.465µM, HCV inhibitor inactive, Pf growth 96h 4.15µM, SARS PLpro yeast inactive and Sm TGR block inactive.
`CCc1ccc(-c2cc(C)no2)cc1S(=O)(=O)N1CCN(c2cccc(Cl)c2)CC1` gave HCMV antiviral inactive and Sm TGR block inactive.
O=C(CC1NCCNC1=O)Nc1ccc(F)c(Cl)c1 (centres undefined) was read as HCMV antiviral inactive and Sm TGR block inactive.
O=c1c2ccccc2nc(-c2ccco2)n1-c1nc2ccccc2s1 was read as HCMV antiviral inactive, Pf growth 48h inactive, HCV inhibitor inactive, Pf growth 96h 1.04µM, SARS PLpro yeast inactive and Sm TGR block inactive.
`Cc1ccc(NC(=O)CN(C)C(=O)c2cccc(S(=O)(=O)NCc3ccco3)c2)cc1` gave HCMV antiviral inactive, Pf growth 48h inactive, HCV inhibitor inactive, Pf growth 96h 9.3µM, SARS PLpro yeast inactive and Sm TGR block inactive.
For CCOC(=O)C1(CCOc2ccccc2)CCN(Cc2ccc(OCCO)cc2)CC1 the results were HCMV antiviral inactive, Pf growth 48h inconclusive, HCV inhibitor inconclusive, Pf growth 96h inconclusive, SARS PLpro yeast inactive and Sm TGR block inactive.
`Cc1cc(C(=O)Nc2ccccc2C(F)(F)F)no1` gave HCMV antiviral inactive, Pf growth 48h inactive, HCV inhibitor inactive, Pf growth 96h 10.4µM, SARS PLpro yeast inactive and Sm TGR block inactive.
`CC(=O)N1CCc2cc(NC(=O)C3(C)CCN3Cc3ccc(C(C)C)cc3)ccc21` (centres undefined) gave HCMV antiviral inactive.
For CCOC(=O)[C@]12CCC=C1N(CCC1=CCCCC1)C(=O)[C@H](CC(=O)NCc1ccccc1)C2 the results were HCMV antiviral inactive.
For CCc1nnc2c(NCc3cccc(OC)c3)nc3ccccc3n12 the results were HCMV antiviral inactive and Sm TGR block inactive.
For CNC1CCc2cc(OC)c(OC)c(OC)c2-c2ccc(OC)c(=O)cc21 (centres undefined) the results were Pf growth 48h inactive and Pf growth 96h inactive.
CCOC(=O)c1sc(NC(=O)c2cccc(S(=O)(=O)N(CC)CC)c2)cc1C was read as HCMV antiviral inactive, HCV inhibitor inconclusive, Pf growth 96h 2.08µM, SARS PLpro yeast inactive and Sm TGR block inactive.
Screening CCCn1c(CN2CCCCC2C)nc2c1c(=O)n(C)c(=O)n2C (centres undefined) returned HCMV antiviral inactive, Pf growth 48h inactive, HCV inhibitor inactive, Pf growth 96h inactive, SARS PLpro yeast inactive and Sm TGR block inactive.
O=[N+]([O-])c1cc(Cl)c(Cl)cc1Cl was read as HCMV antiviral inactive, Pf growth 48h inactive, HCV inhibitor inactive, Pf growth 96h inconclusive, SARS PLpro yeast inactive and Sm TGR block inactive.
`COc1cccc(OC)c1C(=O)NC(=S)Nc1ccc(S(=O)(=O)Nc2nccs2)cc1` gave HCMV antiviral inconclusive, Pf growth 48h 13.1µM, HCV inhibitor inactive, Pf growth 96h inactive, SARS PLpro yeast inactive and Sm TGR block inconclusive.
Screening Cn1c(=O)c(C(=O)CN2CCCCCC2)c(N)n(Cc2ccccc2)c1=O returned HCMV antiviral inactive, Pf growth 48h inconclusive, HCV inhibitor inactive, Pf growth 96h inconclusive, SARS PLpro yeast inactive and Sm TGR block 35.5µM.
Screening OCCC1CN(Cc2c(F)cccc2Cl)CCN1C1CCCCC1 (centres undefined) returned HCMV antiviral inactive, Pf growth 48h inactive, HCV inhibitor inactive, Pf growth 96h inconclusive, SARS PLpro yeast inactive and Sm TGR block inactive.
Screening Cc1ccc(S(=O)(=O)N(C)c2ccc(OC(C)C(=O)N3CCCC3)cc2)cc1C (centres undefined) returned HCMV antiviral inactive, Pf growth 48h 11.7µM, HCV inhibitor inactive, Pf growth 96h inconclusive and Sm TGR block inactive.
`CCCCCC1CC(CC#CCN2CCOCC2)C(=O)O1` (centres undefined) gave HCMV antiviral inactive, Pf growth 48h inactive, HCV inhibitor inactive, Pf growth 96h inactive, SARS PLpro yeast inactive and Sm TGR block 22µM.
`COc1cc2c(c(OC)c1OC)-c1ccc(OC)c(=O)cc1C(NC(C)=O)CC2` (centres undefined) gave HCMV antiviral -87.2, Pf growth 48h inactive, HCV inhibitor inactive, Pf growth 96h inactive, SARS PLpro yeast inactive and Sm TGR block inactive.
`CCCN(CCC)CCCNC(=O)c1cc2c(=O)n(CC)c3ccccc3c2s1` gave HCMV antiviral inactive, Pf growth 48h inactive[0.00184 µM], HCV inhibitor 7.9µM, Pf growth 96h inconclusive, SARS PLpro yeast inactive and Sm TGR block inactive.
For CC(C)[C@H](NC(=O)c1ccccc1)C(=O)OCC(=O)Nc1ncc(Cl)cc1Cl the results were HCMV antiviral inactive, HCV inhibitor inactive and SARS PLpro yeast inactive.
For CN1C2CCC1CC(OC(=O)c1cc(Cl)cc(Cl)c1)C2 (centres undefined) the results were HCMV antiviral inactive, Pf growth 48h inconclusive, HCV inhibitor 14µM, Pf growth 96h inactive, SARS PLpro yeast inactive and Sm TGR block inactive.
O=[N+]([O-])c1cc(Cl)cc(/C=N/NC(=S)Nc2ccc(S(=O)(=O)N3CCOCC3)cc2)c1O was read as HCMV antiviral inactive, Pf growth 48h 0.465µM, HCV inhibitor inactive, Pf growth 96h inconclusive, SARS PLpro yeast inactive and Sm TGR block inactive.
`O=C(CCC(=O)Nc1ccc(F)cc1)N/N=C/c1ccncc1` gave HCMV antiviral inactive, Pf growth 48h inactive, HCV inhibitor inactive, Pf growth 96h inactive, SARS PLpro yeast inactive and Sm TGR block inactive.
For CCCCc1nnc(SCC(=O)Nc2nccs2)n1CC the results were HCMV antiviral inactive, Pf growth 48h inactive, HCV inhibitor inactive, Pf growth 96h inactive, SARS PLpro yeast inactive and Sm TGR block inactive.
For CCCCn1c(N)c(N(CCOC)C(=O)CSc2ccccc2C)c(=O)[nH]c1=O the results were HCMV antiviral inactive, Pf growth 48h inconclusive, HCV inhibitor inactive, Pf growth 96h inconclusive, SARS PLpro yeast inactive and Sm TGR block inactive.
For Cc1cc(C)c(NC(=O)CNC(=O)CN(C)Cc2ccc(Br)s2)c(C)c1 the results were HCMV antiviral inactive, Pf growth 48h inconclusive, HCV inhibitor inconclusive, Pf growth 96h inconclusive, SARS PLpro yeast inactive and Sm TGR block inactive.
For O=[N+]([O-])c1ccc(Cl)c(S(=O)(=O)N2CCCCCC2)c1 the results were Pf growth 48h inactive, HCV inhibitor inactive, Pf growth 96h 10.4µM, SARS PLpro yeast inactive and Sm TGR block inactive.
